These results are taken from paper PMC4336329 (PLoS ONE, 2015).

In all, about 310,000 compounds went through this assay and about 14,000 (4.5%) showed an effect of 50% or more. The effect is printed as a negative number. Many of the other results were omitted from the sample, so strong results are more common in it than they were.
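Further: peak tail current of the secondary pulse compared with the same well before compound.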

Sequence of human ether-à-go-go-related gene (hERG) potassium channel (Q12809 whole entry, looked up): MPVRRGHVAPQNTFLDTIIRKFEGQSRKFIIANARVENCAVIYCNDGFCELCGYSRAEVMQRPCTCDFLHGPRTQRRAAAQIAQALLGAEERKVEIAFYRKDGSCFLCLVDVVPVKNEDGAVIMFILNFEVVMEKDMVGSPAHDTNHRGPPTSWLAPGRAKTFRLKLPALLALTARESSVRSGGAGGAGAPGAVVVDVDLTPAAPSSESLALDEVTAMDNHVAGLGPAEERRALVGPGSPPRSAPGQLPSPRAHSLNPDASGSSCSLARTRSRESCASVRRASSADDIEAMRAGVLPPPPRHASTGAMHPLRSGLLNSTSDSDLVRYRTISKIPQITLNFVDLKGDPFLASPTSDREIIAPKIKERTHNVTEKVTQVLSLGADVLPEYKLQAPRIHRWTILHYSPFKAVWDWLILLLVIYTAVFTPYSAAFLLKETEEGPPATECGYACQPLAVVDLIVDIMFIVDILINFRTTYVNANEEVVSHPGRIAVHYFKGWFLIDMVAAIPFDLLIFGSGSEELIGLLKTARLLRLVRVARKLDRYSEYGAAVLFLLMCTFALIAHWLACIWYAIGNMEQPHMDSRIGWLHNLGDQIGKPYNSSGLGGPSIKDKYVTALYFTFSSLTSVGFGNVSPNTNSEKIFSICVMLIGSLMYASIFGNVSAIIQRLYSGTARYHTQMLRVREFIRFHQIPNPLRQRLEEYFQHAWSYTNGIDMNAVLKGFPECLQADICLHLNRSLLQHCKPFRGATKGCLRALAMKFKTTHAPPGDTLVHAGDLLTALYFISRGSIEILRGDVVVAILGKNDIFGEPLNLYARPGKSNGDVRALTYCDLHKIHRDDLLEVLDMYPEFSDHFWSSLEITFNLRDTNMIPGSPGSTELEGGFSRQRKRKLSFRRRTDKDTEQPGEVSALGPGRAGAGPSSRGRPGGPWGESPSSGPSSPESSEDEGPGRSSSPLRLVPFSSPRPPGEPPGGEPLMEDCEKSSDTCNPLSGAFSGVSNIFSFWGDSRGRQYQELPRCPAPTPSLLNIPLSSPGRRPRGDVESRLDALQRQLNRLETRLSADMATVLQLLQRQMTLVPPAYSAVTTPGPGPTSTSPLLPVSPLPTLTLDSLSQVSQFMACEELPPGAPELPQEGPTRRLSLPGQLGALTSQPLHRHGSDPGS

This assay addresses human ether-à-go-go-related gene (hERG) potassium channel (human, UniProt Q12809). Put plainly: primary screen, population patch clamp on CHO cells stably expressing hERG; higher = less effect of the substance.
With `COc1cc(/C=N\NC(=O)CNC(=O)C2COc3ccccc3O2)ccc1O` (stereo not shown), the “hERG current change (%, negative = inhibition) at 10uM” value turned out to be -26.8%.
For `COc1cccc(-c2cc(C(=O)NCCCn3ccnc3)c3ccccc3n2)c1`, the “hERG current change (%, negative = inhibition) at 10uM” value was -71.8%.
For `CCC1(c2ccc(F)cc2)NC(=O)N(CC(=O)N2c3ccccc3NC(=O)CC2C)C1=O` (stereo not shown) the value was -58.4%.
For `CCN(CC)S(=O)(=O)c1ccc(NC(=O)CO/N=C(\N)c2ccccc2)cc1` the value was -16.6%.
Consider `COc1cccc(OC)c1OCCCNC1CCCC1.O=C(O)C(=O)O`, for which the “hERG current change (%, negative = inhibition) at 10uM” value came out at -7.84%.
Turning to `Cc1ccccc1NC(=S)NCC1CCN(C(C)c2ccccc2)C1` (stereo not shown), the “hERG current change (%, negative = inhibition) at 10uM” value amounted to 6.64%.
As for `COc1ccc(C(=O)C2CCCN(Cc3ccc4c(c3)OCCO4)C2)cc1F` (stereo not shown), the “hERG current change (%, negative = inhibition) at 10uM” value was -74.7%.
Regarding `O=C(Nc1ccccc1N1CCN(C(=O)c2ccccc2)CC1)c1ccccc1Cl`, the “hERG current change (%, negative = inhibition) at 10uM” value is on record as -78.8%.
For `COc1ccc(-n2nc3c(c2NC(=O)c2ccc(Br)o2)CS(=O)(=O)C3)cc1` the value was -16.4%.
As for `Cc1ccc(C(=O)NNC(=O)/C=C\C(=O)O)cc1`, the “hERG current change (%, negative = inhibition) at 10uM” value is 6.41%.
For `Cc1oc(-c2cc(F)ccc2F)nc1CN1CCN(c2ncnc3ccccc23)CC1`, the “hERG current change (%, negative = inhibition) at 10uM” value is listed as -43.6%.
On to `COCc1ccc(CN2CCC(n3nccc3NC(=O)CCCc3ccccc3)CC2)o1`, for which the “hERG current change (%, negative = inhibition) at 10uM” value was 21.5%.
The same measure for `Cc1ccc(C(=O)NC(=S)NNC(=O)COc2ccccc2C)cc1`: 15.3%.
Regarding `Cc1cc(C)c2nc(N3CCC(C(=O)NCCCN4CC(C)CC(C)C4)CC3)sc2c1` (stereo not shown), the “hERG current change (%, negative = inhibition) at 10uM” value is on record as -71.8%.
The same measure for `Cc1ccn2c(CN(C)CCn3nc(C)cc3C)c(C(=O)N3CCCCCC3)nc2c1`: 4.86%.
Take `COCCCN(C(=S)Nc1cc(Cl)cc(Cl)c1)C(C)c1ccccn1` (stereo not shown): the “hERG current change (%, negative = inhibition) at 10uM” value is reported as -38.8%.
For `Cc1cc(NO)c(C(C)C)cc1N=O`, the “hERG current change (%, negative = inhibition) at 10uM” value is on record as -2.87%.
For `CCc1ccc(CN2CCC(Oc3ccc(C(=O)N4CCCC4)cc3)CC2)cc1`, the “hERG current change (%, negative = inhibition) at 10uM” value is -81.3%.
For the molecule `O=C(CN1C(=O)c2ccccc2S1(=O)=O)N1CCN(Cc2ccc3c(c2)OCO3)CC1`, the “hERG current change (%, negative = inhibition) at 10uM” value is recorded as -12.8%.
The same measure for `O=C(C1=C[C@H](c2csc3ccccc23)C[C@H](OCc2ccc(CO)cc2)O1)N1CCOCC1`: -59.2%; for `COC(=O)C1=C(C)Nc2ncnn2C1c1cccnc1` (stereo not shown): 2.93%; for `CN(CC(=O)Nc1ccc(F)cc1)C(=O)COC(=O)CSc1ccc(F)cc1`: -16%.
For `CCn1cc(C(=O)N2CCN(C3CCCCC3)CC2)c2cc(OC)c(OC)cc2c1=O` the value was -20.6%; for `N#C/C(=C\c1cccnc1)C(=O)Nc1ccccc1`, 4.04%; for `Cc1oc(-c2ccccc2F)nc1CS(=O)CC(=O)NCc1ccccn1` (stereo not shown), -0.614%.
On to `Cc1c(Cl)cccc1-n1ccnc1SCC(=O)O`, for which the “hERG current change (%, negative = inhibition) at 10uM” value worked out at 18.2%.
As to `CCN(CC)C(=O)CN1CCC(n2c(C)nc3cc(C(F)(F)F)ccc32)CC1`, the “hERG current change (%, negative = inhibition) at 10uM” value was -32.8%.
Consider `COc1ccc(CNC(=O)CCSCc2ccc(C)cc2)cc1`, for which the “hERG current change (%, negative = inhibition) at 10uM” value was -16.2%.
Take `Cc1occc1C(=O)NNC(=O)CN1C(=O)NC(C)(c2ccccc2)C1=O` (stereo not shown): the “hERG current change (%, negative = inhibition) at 10uM” value worked out at 19.1%.
In the case of `CC(=O)c1cccc(NC(=O)c2ccc(NC(=O)CC3SC(N4CCCCC4)=NC3=O)cc2)c1` (stereo not shown), the “hERG current change (%, negative = inhibition) at 10uM” value worked out at 10.3%.
The same measure for `O=C(O)COc1ccccc1Cc1ccccc1`: 5.22%; for `Cc1ccc(NCC(=O)N/N=C/c2c[nH]c3ccccc23)cc1`: 11.4%.
`CC1CN(C(=O)COC(=O)c2c(Cl)cccc2Cl)CC(C)O1` (stereo not shown): the “hERG current change (%, negative = inhibition) at 10uM” value is 6.73%.
In the case of `CCn1c(SCC(=O)c2ccc(Cl)s2)nnc1-c1cccs1`, the “hERG current change (%, negative = inhibition) at 10uM” value was -35.5%.
As for `COc1ccc(CC(=O)NCCS(=O)(=O)N2CCN(c3ccccc3)CC2)cc1`, the “hERG current change (%, negative = inhibition) at 10uM” value amounted to 12.7%.
Consider `Cc1ccc(C2/C(=C(/O)c3ccccc3)C(=O)C(=O)N2CCN2CCOCC2)o1` (stereo not shown), for which the “hERG current change (%, negative = inhibition) at 10uM” value is listed as -2.22%.
As for `CCOC(=O)C1CCCN(C(=O)Cc2ccc(Cl)cc2)C1` (stereo not shown), the “hERG current change (%, negative = inhibition) at 10uM” value is listed as 6.9%.
For `CCCCN(CC)Cc1c(C)[nH]c2c(ccc3ccccc32)c1=O` the value was -74.3%.
As for `CC1CCN(c2ccc3nnc(CCC(=O)N4CCCCC4)n3n2)CC1`, the “hERG current change (%, negative = inhibition) at 10uM” value was -3.14%.
Take `COC1c2ccccc2C(=O)N1Cc1ccc(F)cc1` (stereo not shown): the “hERG current change (%, negative = inhibition) at 10uM” value turned out to be 5.48%.
For `O=C(Nc1ccccc1OC(F)F)C1CCCN1C(=O)c1cccs1` (stereo not shown), the “hERG current change (%, negative = inhibition) at 10uM” value is 1.98%.
Take `O=C(Nc1ccccc1N1CCN(C(=O)c2ccc(Cl)cc2)CC1)c1cc(Br)ccc1Cl`: the “hERG current change (%, negative = inhibition) at 10uM” value was -67.7%.
Turning to `O=C1C2C3c4ccccc4C(c4ccccc43)[C@@H]2C(=O)N1c1ccccn1` (stereo partly shown), the “hERG current change (%, negative = inhibition) at 10uM” value is listed as 5.6%.
As for `COC(=O)c1ccc(/C=N/NC(=O)CC(=O)NCC(C)C)cc1`, the “hERG current change (%, negative = inhibition) at 10uM” value came to 20.5%.
As for `O=C(CSc1nnnn1C1CC2C=CC1C2)Nc1ccc(C(=O)O)cc1` (stereo not shown), the “hERG current change (%, negative = inhibition) at 10uM” value was -6.04%.
For `O=C(Cn1cnc2ccccc21)Nc1ccc(F)c(F)c1` the value was 8.41%; for `CC(=O)c1ccc(S(=O)(=O)N2CCC(c3nc4ccccc4[nH]3)CC2)cc1`, -54.3%; for `CCC12CN3CCN(CC(C3)/C1=N/NC(N)=O)C2`, 21%.
`COc1ccc(CCNC(=O)CSc2nnc3ccc(-c4ccccn4)nn23)cc1OC`: the “hERG current change (%, negative = inhibition) at 10uM” value is 2.17%.
On to `COc1ccccc1C(=O)NNC(=O)c1ccc(Br)o1`, for which the “hERG current change (%, negative = inhibition) at 10uM” value amounted to 14%.
Turning to `Cc1ccc(CNC(=O)/C=C/C(=O)O)cc1`, the “hERG current change (%, negative = inhibition) at 10uM” value is reported as -15.4%.
As to `COc1ccc(N2CCC(CNC(=O)Nc3cccc(OC)c3)C2)cc1` (stereo not shown), the “hERG current change (%, negative = inhibition) at 10uM” value is given as -15.7%.
In the case of `CC1(C)Cc2c(cnn2-c2cccc(F)c2)C(NC(=O)c2cc[n+]([O-])cc2)C1` (stereo not shown), the “hERG current change (%, negative = inhibition) at 10uM” value was -37.3%.
For `N=c1c2c(-c3ccccc3)c(-c3ccccc3)n(Cc3ccco3)c2ncn1CCCO` the value was -68.5%; for `COc1ccc(CN(C)C(=O)C23CC4CC(CC(C4)C2)C3)c(OC)c1`, -25%.
